Only a selection was taken, and hits are over-represented in it overall.
GIRK2 activator: Activates human GIRK2-containing potassium channels; HEK293 GIRK2/NPY4 cells, thallium flux fluorescence; activation (% efficacy), % for hits at 37.5 µM; 34,000 tested, under 10 active; P48051;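 active means primary screen hit, no activity in plain HEK293 cells, and in GIRK2-only cells above 5% efficacy rising with concentration; inactive means the rest, including fluorescent compounds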;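 further: efficacy is normalized control-subtracted fluorescence 15 s after thallium addition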
Target sequence (P48051 whole entry, looked up): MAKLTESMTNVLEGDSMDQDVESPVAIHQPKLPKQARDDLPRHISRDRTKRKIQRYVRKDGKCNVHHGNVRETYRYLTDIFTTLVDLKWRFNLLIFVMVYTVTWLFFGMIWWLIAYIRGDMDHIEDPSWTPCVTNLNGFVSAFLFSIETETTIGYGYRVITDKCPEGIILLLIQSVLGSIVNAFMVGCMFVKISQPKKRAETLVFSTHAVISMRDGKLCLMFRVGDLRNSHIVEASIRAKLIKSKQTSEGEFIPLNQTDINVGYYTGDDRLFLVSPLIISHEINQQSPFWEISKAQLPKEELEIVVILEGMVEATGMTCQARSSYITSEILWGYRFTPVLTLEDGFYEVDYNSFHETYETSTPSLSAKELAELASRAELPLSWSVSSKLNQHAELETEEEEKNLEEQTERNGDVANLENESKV
GluA2 TARP mod: modulates AMPAR-stargazin complexes | O88602+P19491 | 40,000 compounds, 3.5% hits | AID 1259245 | calls only at 30 µM | HEK293 GluA2+stargazin, membrane potential dye (FDSS), glutamate EC50; hits were called plate by plate, in both directions;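 active means any of four per-well response measures lying three or more SD from its plate-wide compound average, in either direction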
Each line names hits and unclear results; the compound was inactive in the other large screens.

COc1ccc2nc(N(CCN3CCOCC3)C(=O)c3nc4ccccc4s3)sc2c1	none
Cn1c(=O)c2c(SCC(N)=O)ccnc2n(C)c1=O	GluA2 TARP mod active (no result: GIRK2 activator)
COc1ccccc1-c1ccc(=O)n(Cc2cccc3ccccc23)n1	none
Cc1cccc(OCC(=O)Nc2ccc3c(c2)N(CCC(C)C)C(=O)C(C)(C)CO3)c1	none (no result: GIRK2 activator)
O=C(Nc1cccc(C(F)(F)F)c1)N1CCC2(CC1)NC(=O)N(Cc1ccccc1)C2=O	GluA2 TARP mod active
NC(=O)C1Cc2ccccc2N1C(=O)Nc1ccccc1 (configuration not stated)	none
Cc1onc(-c2ccccc2Cl)c1C(=O)N1CCN(Cc2nnnn2-c2ccc(F)c(F)c2)CC1	GluA2 TARP mod active
Cc1cc(C)c2c(n1)sc1c(=O)n(CC(=O)Nc3ccc(Cl)cc3)cnc12	none
O=C(Nc1nc(CC(=O)N2CCCCC2)cs1)c1ccc(=O)[nH]c1	none
COc1cccc(/C=C2/SC(=S)N(c3ccc4c(c3)OCO4)C2=O)c1OC	GluA2 TARP mod active (no result: GIRK2 activator)
COC(=O)Nc1nc(CC(=O)NCCc2c[nH]c3ccccc23)cs1	none (no result: GluA2 TARP mod)
O=C(NNC(=O)c1cc2ccccc2oc1=O)c1ccc(=O)n(Cc2ccccc2)c1	GluA2 TARP mod active
O=C(c1ccco1)N1CCN(C(=O)C2COCC(=O)N2Cc2ccccc2)CC1 (configuration not stated)	none
COc1ccc(C(=O)N2CCN(c3ccc(-c4ccc(Cl)cc4)nn3)CC2)c(OC)c1	none
O=C(CSc1ncnc2[nH]ncc12)c1ccc(-c2ccccc2)cc1	none (no result: GIRK2 activator)
Cn1c(=O)c2c(SCC(=O)N3CCCCCC3)ccnc2n(C)c1=O	none (no result: GIRK2 activator)
CC1CN(c2ncnc3c2cnn3CCNC(=O)CCCc2ccccc2)CC(C)O1 (configuration not stated)	none
COC(=O)c1ccc(NC(=O)C(=O)NCC(C)(O)c2ccc(-c3ccccc3)cc2)cc1 (configuration not stated)	none
CSCCn1c(=NC(=O)c2ccnn2C)sc2cc(C)ccc21	none (no result: GluA2 TARP mod)
CC(C)S(=O)(=O)c1ccc(CC(=O)N2CCC(C(=O)NCC(F)(F)F)CC2)cc1	none (no result: GluA2 TARP mod)
Cc1nn(C)cc1CNC(=O)c1ccc2c(c1)OCO2	none
CNC(=O)c1cccc(-c2noc(C3CN(C(=O)Nc4ccc(F)cc4)C3)n2)c1	none (no result: GluA2 TARP mod)
COc1ccc(-c2nc3c(c(=O)c4ccccc4n3C)c(=O)n2CC(C)C)cc1	none (no result: GIRK2 activator)
COCCNC(=O)COc1ccc(Br)cc1C(C)(C)C	none
O=S(=O)(c1ccc(Oc2ccccc2Cl)cc1)N1CCCCC1	none (no result: GIRK2 activator)
COc1ccc2nc(-c3ccc(OC)c(NC(=O)Cc4ccc(Cl)cc4)c3)cn2n1	none
COc1ccc(-c2cc(C(F)(F)F)nc(SCC(=O)N3CCCC3)n2)cc1OC	none (no result: GIRK2 activator)
CCc1ccc2nc(N(CCN3CCOCC3)C(=O)c3ccc4ncsc4c3)sc2c1	none (no result: GIRK2 activator)
COCC(C)(O)CNC(=O)c1c(F)cccc1F (configuration not stated)	GluA2 TARP mod active
CC(C)OC(=O)C1(C(=O)OC(C)C)CC(CO)(CO)C1	none (no result: GIRK2 activator)
COc1ccc(Cl)cc1S(=O)(=O)Nc1ccc2c(c1)N(C(=O)C(C)(C)C)CC2	GluA2 TARP mod active
CC1CN(C)CCN1CC1CCN(C(=O)NCc2cccs2)CC1 (configuration not stated)	none
CCc1nnc(NS(=O)(=O)c2ccc(NC(=O)c3cc4cc([N+](=O)[O-])ccc4s3)cc2)s1	GluA2 TARP mod active (no result: GIRK2 activator)
COc1ccc(Cl)cc1C(=O)NCC(=O)N1CCOC(c2ccccc2)C1 (configuration not stated)	none (no result: GluA2 TARP mod)
COCCN1CCC(CNC(=O)C(=O)NCc2cccs2)CC1	GluA2 TARP mod active
CCn1c(=O)c2c(nc3n(CCCOC)c(C)c(C)n23)n(C)c1=O	none
CCOC(=O)c1ccccc1NC(=O)CSc1nc2c(-c3ccccc3)c[nH]c2c(=O)n1C	none (no result: GluA2 TARP mod)
COc1ccc(CCNC(=O)Nc2ccc3c(c2)N(C(=O)c2ccccc2)CCC3)cc1	none (no result: GluA2 TARP mod)
COc1ccc2nc(N(CCN3CCOCC3)C(=O)c3ccc(Cl)s3)sc2c1	GluA2 TARP mod active (no result: GIRK2 activator)
CCOC(=O)c1scc(-c2ccc(C)cc2)c1S(=O)(=O)Nc1ccc2c(c1)OCCO2	GluA2 TARP mod active
CS(=O)(=O)c1cccc(S(=O)(=O)Nc2ccc([N+](=O)[O-])cc2)c1	none (no result: GluA2 TARP mod)
Cc1cc([N+](=O)[O-])ccc1NC(=O)c1ccc(=O)n(Cc2cccc([N+](=O)[O-])c2)c1	GluA2 TARP mod active
COc1cccc(N2CC(NC(=O)c3ccccc3C(F)(F)F)CC2=O)c1 (configuration not stated)	none (no result: GIRK2 activator)
CC(Oc1ccccc1)C(=O)Nc1cccc(-c2cnc3n2CCC3)c1 (configuration not stated)	none
CCn1c(=O)c2c(nc3n(-c4ccc(OC)cc4)c(C)c(C)n23)n(C)c1=O	none (no result: GIRK2 activator)
O=C(NCC1(O)CCc2ccccc21)Nc1ccccc1Cl (configuration not stated)	none
Cc1ccc(S(=O)(=O)Nc2ccc3c(c2)N(S(=O)(=O)c2ccccc2)CCC3)cc1	none (no result: GIRK2 activator)
COc1cc(S(=O)(=O)Nc2ccc(-c3cn4cccc(C)c4n3)cc2)c(OC)cc1C	GluA2 TARP mod active (no result: GIRK2 activator)
COc1ccc(CNC(=O)N2CCC(c3nnc(-c4ccco4)o3)CC2)cc1	none

Source: PubChem BioAssay (several laboratories)
